The source of these data is PubChem BioAssay (NCATS).

Experiment [1] is described as follows: qHTS profiling for inhibitors of Plasmodium falciparum proliferation (AID 504749). Further: nearly all actives have a fitted effect of over 60% in size.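 On activity, negative = inhibition: 0% = DMSO vehicle and full inhibition = artemisinin control.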 The following applies: P. falciparum in erythrocytes, SYBR Green DNA, 72 h. In outline:
(§1)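 In a 72 h erythrocytic culture (37 C, humidified, 5% CO2) at 2.5% hematocrit and 0.3% starting parasitemia, compounds were tested; SYBR Green I in detergent lysis buffer stained parasite DNA overnight.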

Another experiment has as its system 3D7. The description is as above. The note with it: P. falciparum in erythrocytes, SYBR Green DNA, 72 h; series mostly up to 28.7 µM. In a few lines:
as §1

The test system of another experiment is 7G8. The description is as above. The note with it: P. falciparum in erythrocytes, SYBR Green DNA, 72 h; series mostly up to 28.7 µM. In a few lines: as §1
The test system of another experiment is AA1029. The description is as above. The following applies: P. falciparum in erythrocytes, SYBR Green DNA, 72 h; series mostly up to 28.7 µM. In a few lines: as §1
A further experiment has as its system ATS189. The description is as above. The note with it: P. falciparum in erythrocytes, SYBR Green DNA, 72 h; series mostly up to 28.7 µM. In outline:
as §1

For a further experiment, the system named is ATS95. The description is as above. The note with it: P. falciparum in erythrocytes, SYBR Green DNA, 72 h; series mostly up to 28.7 µM. In outline: as §1
The subject of another experiment is C2A. The experiment is described as above. The following applies: P. falciparum in erythrocytes, SYBR Green DNA, 72 h; series mostly up to 28.7 µM. In a few lines: as §1
The subject of a further experiment is CP185. Described as above. The following applies: P. falciparum in erythrocytes, SYBR Green DNA, 72 h; series mostly up to 28.7 µM. In outline:
as §1

For another experiment, the system named is CP191. The experiment is described as above. The following applies: P. falciparum in erythrocytes, SYBR Green DNA, 72 h; series mostly up to 28.7 µM. In outline:
as §1

The test system of the next experiment is CP192. Described as above. The following applies: P. falciparum in erythrocytes, SYBR Green DNA, 72 h; series mostly up to 28.7 µM. In outline: as §1
The test system of the next experiment is CP201. The experiment is described as above. The note with it: P. falciparum in erythrocytes, SYBR Green DNA, 72 h; series mostly up to 28.7 µM. In outline:
as §1

The next experiment relates to CP203. Described as above. The note with it: P. falciparum in erythrocytes, SYBR Green DNA, 72 h; series mostly up to 28.7 µM. In outline: as §1
For a further experiment, the system named is CP211. The description is as above. The note with it: P. falciparum in erythrocytes, SYBR Green DNA, 72 h; series mostly up to 28.7 µM. In a few lines:
as §1

For the next experiment, the system named is CP217. The description is as above. The note with it: P. falciparum in erythrocytes, SYBR Green DNA, 72 h; series mostly up to 28.7 µM. In a few lines:
as §1

In a further experiment the test system is CP238. The description is as above. The note with it: P. falciparum in erythrocytes, SYBR Green DNA, 72 h; series mostly up to 28.7 µM. In a few lines:
as §1

For the next experiment, the system named is AS120. The experiment is described as above. The note with it: P. falciparum in erythrocytes, SYBR Green DNA, 72 h; series mostly up to 28.7 µM. In outline:
as §1

The next experiment deals with CP194. The description is as above. The note with it: P. falciparum in erythrocytes, SYBR Green DNA, 72 h; series mostly up to 28.7 µM. In a few lines:
as §1

A further experiment deals with CP215. The experiment is described as above. The note with it: P. falciparum in erythrocytes, SYBR Green DNA, 72 h; series mostly up to 28.7 µM. In outline: as §1
Another experiment relates to CP237. The description is as above. The note with it: P. falciparum in erythrocytes, SYBR Green DNA, 72 h; series mostly up to 28.7 µM. In a few lines: as §1
Where [2] appears, read: at 28.7 µM (top of the series), parasite line A.
The mark [3] stands for this setting: at 28.7 µM (top of the series), parasite line B.
Where [4] appears, read: at 12.8 µM (top of the series), parasite line A.
Where [5] appears, read: at 12.8 µM (top of the series), parasite line B.

Records with an inconclusive call do not appear. Values without a mark were called inactive. Activity calls are given as the source filed them. The call rests on the fitted dose curve; in most records, active means well fitted inhibition curve with a large enough effect; inconclusive means small, poorly fitted or top-dose-only effect; inactive means flat fitted curve, though single readings scatter.
Potency means the concentration at half of the fitted maximal effect.

`CN1CCN(c2cc3c(cc2F)c(=O)c(C(=O)O)cn3-c2ccc(F)cc2)CC1`: the activity, negative = inhibition in experiment [1] (setting [2]) is -21.3%; in experiment [1] (setting [3]), -17.5%. For the same molecule, the Potency entry in the experiment on 3D7, in the experiment with 7G8, in the experiment with AA1029, in the experiment with ATS189, in the experiment on ATS95 and in the experiment with C2A was “inactive” in each case. The Potency result in the experiment on CP185, in the experiment with CP191, with CP192, with CP201, in the experiment with CP203 and with CP211 was “inactive” each time. Further, the Potency entry with CP217 and in the experiment with CP238 was “inactive” in each case.
As to `Cc1cccc(C)c1NC(=O)CN1CCCCCC1`, the activity, negative = inhibition is 14.8% in experiment [1] (setting [2]) and 4.72% in experiment [1] (setting [3]). In addition, the Potency entry in the experiment on 3D7, in the experiment with 7G8, with AA1029, with AS120, in the experiment on ATS189 and with ATS95 was “inactive” throughout. The Potency entry with C2A, with CP185, in the experiment with CP191, in the experiment on CP192, in the experiment with CP194 and in the experiment with CP201 was “inactive” in each case. Also, the Potency entry in the experiment on CP203, in the experiment on CP211, in the experiment on CP215, with CP217 and in the experiment on CP238 was “inactive” in each case.
On to `CC(C)(C)NC[C@H](O)COc1cccc2c1CCCC2=O`, for which the activity, negative = inhibition was 5.04% in experiment [1] (setting [4]) and 7.33% in [1] (setting [5]). Besides, the Potency entry in the experiment with 3D7, with 7G8, with AA1029, with AS120, with ATS189 and in the experiment with ATS95 was “inactive” each time. For the same molecule, the Potency result in the experiment with C2A, in the experiment on CP185, in the experiment with CP191, in the experiment with CP192, with CP194 and in the experiment with CP201 was “inactive” each time. Besides, the Potency entry with CP203, in the experiment with CP211, in the experiment with CP217, with CP237 and in the experiment with CP238 was “inactive” throughout.
As for `CCCc1ncc(C[n+]2ccccc2C)c(N)n1`, the values for the activity, negative = inhibition in experiment [1] (setting [4]) and in experiment [1] (setting [5]) were 11.9% and 12%, respectively. Moreover, the Potency result in the experiment on 3D7, in the experiment with 7G8, in the experiment with AA1029, in the experiment with AS120, in the experiment on ATS189 and with ATS95 was “inactive” in each case. The Potency entry in the experiment on C2A, with CP185, in the experiment with CP191, in the experiment with CP192, with CP194 and in the experiment with CP201 was “inactive” each time. Further, the Potency entry in the experiment on CP203, in the experiment on CP211, in the experiment on CP217, in the experiment with CP237 and in the experiment with CP238 was “inactive” each time.
`CCc1oc2ccccc2c1C(=O)c1cc(Br)c(O)c(Br)c1`: the values for the activity, negative = inhibition in experiment [1] (setting [2]) and in experiment [1] (setting [3]) were -3.41% and -11.9%, respectively. The Potency entry with 3D7, in the experiment on 7G8, in the experiment with AA1029, in the experiment on AS120, with ATS189 and in the experiment on ATS95 was “inactive” each time. For the same molecule, the Potency entry in the experiment on C2A, in the experiment on CP185, in the experiment with CP191, in the experiment with CP192, with CP194 and in the experiment on CP201 was “inactive” each time. The Potency entry in the experiment with CP203, with CP211, in the experiment with CP217, with CP237 and with CP238 was “inactive” in each case.
For `COc1ccccc1N1CCN(CCCCNC(=O)c2ccc(-c3ccc(C(C)=O)cc3)cc2)CC1`, the activity, negative = inhibition was 15.8% in [1] (setting [2]) and 20.5% in experiment [1] (setting [3]). In addition, the Potency entry in the experiment on 3D7, with AA1029, in the experiment with AS120, with ATS189, in the experiment with ATS95 and in the experiment on C2A was “inactive” throughout. For the same molecule, the Potency result in the experiment on CP185, in the experiment on CP191, with CP192, in the experiment on CP194, in the experiment with CP201 and with CP203 was “inactive” each time. Moreover, the Potency entry in the experiment with CP211, with CP215, with CP217 and in the experiment on CP238 was “inactive” each time. For the same molecule, the Potency with 7G8 is 12.6 µM (active).
Turning to `CCCCCCCCCCCCCCCCO`, the activity, negative = inhibition in experiment [1] (setting [2]) was 1.6%; in experiment [1] (setting [3]), 8.58%. Moreover, the Potency result with 3D7, with 7G8, in the experiment on AA1029, in the experiment on AS120, in the experiment with ATS95 and with C2A was “inactive” each time. Moreover, the Potency result with CP185, in the experiment with CP191, with CP192, in the experiment with CP194, in the experiment with CP201 and in the experiment on CP203 was “inactive” in each case. Further, the Potency entry with CP211, in the experiment with CP215, in the experiment with CP217, in the experiment on CP237 and in the experiment with CP238 was “inactive” each time.
For `Cc1cc(NS(=O)(=O)c2ccc(N)cc2)nc(C)n1`, the activity, negative = inhibition was 9.36% in experiment [1] (setting [2]) and 5.66% in experiment [1] (setting [3]). For the same molecule, the Potency entry in the experiment on 3D7, with 7G8, in the experiment on AA1029, in the experiment with AS120, in the experiment on ATS189 and with ATS95 was “inactive” throughout. Besides, the Potency result with C2A, with CP185, in the experiment on CP191, in the experiment with CP192, in the experiment with CP194 and in the experiment with CP201 was “inactive” in each case. Also, the Potency entry in the experiment with CP203, in the experiment on CP215, in the experiment with CP217, with CP237 and in the experiment with CP238 was “inactive” in each case.
As for `N/C(=N\N=C\c1ccc(Cl)cc1)N/N=C/c1ccc(Cl)cc1`, the Potency is 3.16 µM (active) in experiment [1] (parasite line A); 5.01 µM (active) in experiment [1] (parasite line B); 3.98 µM (active) in the experiment with 3D7; 2.82 µM (active) with 7G8; 5.01 µM (active) in the experiment on AS120; 8.91 µM (active) in the experiment with ATS95. Besides, the Potency is 8.91 µM (active) with C2A, 3.16 µM (active) in the experiment on CP191, 8.91 µM (active) in the experiment with CP217 and 10 µM (active) in the experiment on CP237. For the same molecule, the Potency result with CP192, in the experiment on CP194, with CP201, with CP203, in the experiment with CP211 and in the experiment on CP215 was “inactive” throughout.
Regarding `N#CCC(=O)NN`, the results for the activity, negative = inhibition in experiment [1] (setting [2]) and in experiment [1] (setting [3]) were 10.6% and 7.8%, respectively. The Potency result in the experiment on 3D7, with 7G8, in the experiment on AA1029, with AS120, in the experiment with ATS189 and in the experiment with ATS95 was “inactive” throughout. Besides, the Potency entry with C2A, in the experiment on CP185, with CP191, with CP192, in the experiment with CP194 and with CP201 was “inactive” throughout. Besides, the Potency result in the experiment with CP203, in the experiment on CP211, in the experiment with CP217, in the experiment with CP237 and in the experiment with CP238 was “inactive” in each case.
With `O=C1C(CCS(=O)c2ccccc2)C(=O)N(c2ccccc2)N1c1ccccc1` (stereo not drawn), the activity, negative = inhibition in experiment [1] (setting [4]) is -4.48%; in [1] (setting [5]), 5.16%. Besides, the Potency result with 3D7, with 7G8, with AA1029, in the experiment with AS120, in the experiment with ATS189 and with ATS95 was “inactive” in each case. Besides, the Potency entry in the experiment with C2A, with CP185, with CP191, with CP192, in the experiment with CP194 and with CP201 was “inactive” throughout. For the same molecule, the Potency entry in the experiment with CP203, in the experiment with CP211, in the experiment on CP217, with CP237 and with CP238 was “inactive” each time.
